13 compounds from PubChem BioAssay (NCI) can be followed below.

About 83,000 compounds went through this panel and 20% of them were active in at least one assay; those are over-represented in the sample as a whole.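 Method: cells in 96-well plates; compound added at one concentration; 48 h incubation; percent growth measured; values under 10 scored active.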 Values without a mark were called inactive. The source made the active and inactive calls.

The test relates to DU-145 prostate. The experiment in a line: NCI-60 one-dose screen, 48 h (100 = growth as untreated, 0 = no growth, -100 = all killed). To be noted: 10 µM.
`COc1ccc(/C=C2\CCCC3=C2NC(N)=NC3c2ccc(OC)cc2)cc1` (stereo not drawn): the growth is 109%. Consider `CN(C)CCCOc1cccc(NC2=C(Cl)C(=O)C(Nc3cccc(OCCCN(C)C)c3)=C(Cl)C2=O)c1`, for which the growth is -97.7% (active). On to `N#CC1=C(N)Oc2cc(N)ccc2C1c1cccnc1` (stereo not drawn), for which the growth was 104%. Take `COc1cc(/C=C/c2cc(/C=C/c3ccc(O)c(OC)c3)n(C(=O)Nc3ccc(C)cc3)n2)ccc1O`: the growth was 2.02% (active). The value for `Cc1ccc(-n2nnnc2N)c(C)c1` was 122%; that for `CCCCN(CCCC)C(=O)[C@H](CC)[C@@H]1CC[C@@H](C)[C@@H]([C@H](C)[C@@H](O)[C@@H](C)C(=O)[C@H](CC)C2O[C@]3(C=C[C@@H](O)[C@]4(CC[C@@](C)([C@H]5CC[C@](O)(CC)[C@H](C)O5)O4)O3)[C@H](C)C[C@@H]2C)O1` (stereo partly drawn) was 35.4%. Consider `COc1ccc2c(c1)C(=O)/C(=C/c1ccc([N+](=O)[O-])o1)O2`, for which the growth was -85% (active).

In the case of `Cc1ccc(S(=O)(=O)N(C)CCCCCC(=O)O)cc1`, the growth is 102%. As for `NC1=NC(c2ccc(Cl)cc2)C2=C(N1)/C(=C/c1ccc(Cl)cc1)CCC2` (stereo not drawn), the growth was 97.2%. As for `S=C(NCc1ccccc1)NCc1ccccc1`, the figure is 107%; as for `COc1cc2cc(Oc3ccc(NC(=O)c4ccccc4)cc3)c(C)nc2cc1OC`, 100%; as for `Cc1c(Cl)cccc1NC(=O)CN1CCOCC1`, 102%. As for `C=CCN(CC=C)C(=O)[C@H](CC)[C@@H]1CC[C@@H](C)[C@@H]([C@H](C)[C@@H](O)[C@@H](C)C(=O)[C@H](CC)C2O[C@]3(C=CC(=O)[C@]4(CC[C@@](C)([C@H]5CC[C@](O)(CC)[C@H](C)O5)O4)O3)[C@H](C)C[C@@H]2C)O1` (stereo partly drawn), the figure is 74.8%.
